High-throughput results from PubChem.
KB-V1 MDR tox: kills drug-selected multidrug resistant KB-V1 cells; actives 3.4% (n = 400,000); KB-V1 MDR cells viability, CellTiter-Glo, 72 h; AID 1347076; Potency, µM (highest dose often 46.1 µM), actives largely listed as cytotoxic; note: % is set by controls: 0 for no effect and ±100 for the full control effect; nearly all actives have a fitted effect of over 60% in size
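KB-V1, DMEM (no phenol red) + 10% FBS; cpd pin-transferred, titration series; 72 h, 37 degrees C; CellTiter-Glo, luminescence. Data normalized, curve-fit.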
TGFb inhibitor: inhibitors of TGF-b signaling; HepG2 CAGA-GFP TGF-b/SMAD3 reporter, GFP fluorescence, 18 h; TGF-beta stimulated, 500 pg/mL final; actives 1.2% (n = 410,000); Potency, µM (doses to about 46.1 µM), inactives show at the highest dose activity, negative = inhibition, actives largely listed as inhibitors; AID 588855; note: % is set by controls: 0 for no effect and ±100 for the full control effect; nearly all actives have a fitted effect of over 65% in size
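Inhibition was scored as loss of TGF-beta-induced (500 pg/mL final, 18 hours, 37 degrees C) GFP in HEPG2 cells carrying a CAGA-GFP reporter, in DMEM with 1% FBS. Well GFP was summed per cell; Activity was normalised to unstimulated and stimulated DMSO wells, then concentration-response fitting.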
S2 tox: viability counter-screen for ATXN expression inhibitors; S2 cells (HEK-293 line with an ATXN2-luciferase reporter) viability, CellTiter-Fluor protease fluorescence, 24 h; Potency, µM (highest dose often 56.7 µM), usual class: cytotoxic; actives 0.49% (n = 400,000); AID 651635; note: nearly all actives have a fitted effect of over 40% in size
KB-3-1 tox: KB-3-1 parental cell cytotoxicity. KB-3-1 viability, CellTiter-Glo ATP luminescence, 72 h. Potency, µM (highest dose often 46.1 µM), usual class: cytotoxic. actives 1.4% (n = 400,000); note: % is set by controls: 0 for no effect and ±100 for the full control effect; nearly all actives have a fitted effect of over 60% in size
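Cytotoxicity measured as CellTiter-Glo luminescence after 72 h at 37 C. Compound titrations were pinned onto drug-naive KB-3-1 parental adenocarcinoma cells grown in DMEM with 10% FBS, and normalized data fitted to concentration-response curves.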
ATXN2 expr inh: ATXN2 expression inhibition; HEK-293 ATXN2-luciferase reporter, luminescence, 24 h; Potency, µM (doses to about 57 µM), for the others: at the top dose activity change, negative = inhibition, usual class: inhibitors; actives 0.72% (n = 360,000); AID 1745845; note: % is set by controls: 0 for no effect and ±100 for the full control effect; nearly all actives have a fitted effect of over 55% in size
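qHTS (up to 57 uM final) was run with 24 h compound exposure of reporter cells at 37 °C. Each well was multiplexed: SteadyGlo luminescence measured ATXN2-luciferase expression after a fluorogenic Gly-Phe-AFC viability readout (25 uM final).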
HepG2 viability: kills HepG2 cells in TGF-b inhibitor counter-screen | HepG2 CAGA-GFP viability, ATP luminescence, 18 h | Potency, µM (titrated, usually from 46.1 µM), inactives show at the top dose activity change, negative = cytotoxicity, actives largely listed as cytotoxic | AID 588856 | actives 0.76% (n = 410,000)
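CellTiter-Glo luminescence gave cytotoxicity after 18 hours at 37 degrees C. The cells were HepG2 CAGA-GFP in 1% FBS DMEM, stimulated with 500 pg/mL TGF-beta after compound addition. %Activity was normalised to no-cell wells (complete cell-killing) and DMSO (no toxicity), and curves were fitted and classified.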
* = called active by the depositor. Compounds with a hit are over-represented: about 5.9% of the library has one in this group of screens. Calls come from the whole dose curve; as a rule, active = well fitted curve in the direction sought with a large enough effect; inconclusive = small, poorly fitted or top-dose-only effect, or another doubt; inactive = no such curve, though single readings can be large; an effect the other way counts as inactive or inconclusive. Potency is the fitted concentration of half-maximal effect.

Cc1ccccc1Cn1c(SCc2ccc(C(=O)NCc3cccs3)cc2)nc2ccncc21 was read as KB-V1 MDR tox inactive, TGFb inhibitor inconclusive, S2 tox inactive, KB-3-1 tox inactive, ATXN2 expr inh -15% and HepG2 viability -25%.
For COc1ccc(C(CCN(Cc2ccc(OC)c(OC)c2)C(C)=O)c2ccccc2)cc1 (stereo not given) the results were KB-V1 MDR tox inactive, TGFb inhibitor -8%, S2 tox inconclusive, KB-3-1 tox inactive and HepG2 viability -24%.
CC(=O)Nc1nc(CC(C)C)cc2c1c(=O)oc1ccccc12 was read as KB-V1 MDR tox inactive, TGFb inhibitor inconclusive, S2 tox inactive, KB-3-1 tox inactive, ATXN2 expr inh 1% and HepG2 viability -62%.
For CCn1c(=O)c(C(=O)Nn2c(C)nc3ccccc3c2=O)c(O)c2ccccc21 the results were KB-V1 MDR tox inconclusive, TGFb inhibitor -5%, S2 tox inactive, KB-3-1 tox inactive, ATXN2 expr inh -15% and HepG2 viability 0%.
`COc1ccc(NC2=CC(=O)CC(c3ccccc3)C2)c(OC)c1` (stereo not given) gave KB-V1 MDR tox 2.6µM*, TGFb inhibitor inconclusive, S2 tox inactive, KB-3-1 tox inconclusive, ATXN2 expr inh 26% and HepG2 viability -15%.
For COc1cccc(CNC(=O)c2ccc3c(c2)nc2n3CCOC2)c1OC the results were KB-V1 MDR tox inactive, TGFb inhibitor -1%, KB-3-1 tox inactive and HepG2 viability -2%.
Screening O=C(NCc1ccc(F)cc1)c1cc(C2CCCN(C(=O)CCCc3ccccc3)C2)on1 (stereo not given) returned KB-V1 MDR tox inactive, TGFb inhibitor 5%, S2 tox inactive, KB-3-1 tox inactive, ATXN2 expr inh -17% and HepG2 viability -26%.
Screening CC(C)N1CCC(N2CCN(CCCc3ccccc3)CC2CCO)CC1 (stereo not given) returned KB-V1 MDR tox inconclusive, TGFb inhibitor 1%, S2 tox inactive, KB-3-1 tox inactive, ATXN2 expr inh -18% and HepG2 viability 3.2µM*.
Screening CC(C)(C)OC(=O)N1C=CCC1CN1C(=O)COCC1=O (stereo not given) returned TGFb inhibitor -5% and HepG2 viability -4%.
For COc1ccc(C2=C(CN(C)C)C(c3ccccc3)c3ccccc3O2)cc1 (stereo not given) the results were KB-V1 MDR tox 12µM*, TGFb inhibitor inconclusive, S2 tox inconclusive, KB-3-1 tox inactive, ATXN2 expr inh inconclusive and HepG2 viability -26%.
O=C1CC(c2cccc(Cl)c2)CC(O)=C1C=NC1CCCC1 (stereo not given) was read as KB-V1 MDR tox 21µM*, TGFb inhibitor 2%, S2 tox inactive, KB-3-1 tox inactive, ATXN2 expr inh -8% and HepG2 viability -1%.
For CCOC(=O)c1[nH]c2ccccc2c1NC(=O)c1cc(OC)c(OC)c(OC)c1 the results were KB-V1 MDR tox inactive, TGFb inhibitor -1%, S2 tox inactive, KB-3-1 tox inactive, ATXN2 expr inh 1% and HepG2 viability -30%.
COC(=O)c1c(C)[nH]c(C(=O)CN2C(=O)C3CC=CCC3C2=O)c1C (stereo not given) was read as KB-V1 MDR tox 21µM*, TGFb inhibitor -1%, S2 tox inactive, KB-3-1 tox inactive, ATXN2 expr inh 27% and HepG2 viability 0%.
COc1ccc(CCNC(=O)Cc2ccc(OCc3ccccc3)c(OC)c2[N+](=O)[O-])cc1OCc1ccccc1 was read as KB-V1 MDR tox 2.6µM*, TGFb inhibitor -3%, S2 tox inactive, KB-3-1 tox inconclusive, ATXN2 expr inh 2% and HepG2 viability 0%.
O=C(Cc1ccc2c(c1)OCCO2)N1CCN(S(=O)(=O)c2cccs2)CC1 was read as KB-V1 MDR tox inconclusive, TGFb inhibitor 6%, S2 tox inactive, KB-3-1 tox inactive, ATXN2 expr inh -8% and HepG2 viability 6%.
`COc1ccc(Cl)cc1-c1nc(N)nc(NC2CCCCC2)n1` gave KB-V1 MDR tox 18µM*, TGFb inhibitor -26%, S2 tox inactive, KB-3-1 tox inactive, ATXN2 expr inh 0% and HepG2 viability -13%.
